An excerpt weighted towards active compounds, which were near 19% of everything screened.
DT40 TDP1 CPT: qHTS for Inhibitors of human tyrosyl-DNA phosphodiesterase 1 (TDP1): qHTS in cells in presence of CPT | Potency, µM (series often up to 46.2 µM), for inactives: at the highest dose activity change, negative = growth inhibition, hits mostly inhibitors | AID 686979, 2013 | actives 12% (n = 420,000) | chicken DT40 Tdp1-/-;hTDP1 cells + 20 nM CPT, ATP luminescence, 48 h; also: potency is read from the fitted curve at half-maximal effect; nearly all actives have a fitted effect of over 55% in size
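Cell growth measured by CellTiter-Glo luminescence after a minimum 48 h, 37 C compound exposure with 20 nM CPT in Tdp1-knockout DT40 cells stably expressing hTDP1, seeded 400/well; qHTS titration format.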
ELG1 DNA repair: qHTS screen for small molecules that inhibit ELG1-dependent DNA repair in human embryonic kidney (HEK293T) cells expressing luciferase-tagged ELG1 | HEK293T ELG1-luciferase reporter, luminescence, 16 h; DNA damage induced by 5-fluorouridine | Potency, µM (top dose mostly 46.1 µM), without a hit: at the top dose activity change, negative = inhibition, most hits filed as inhibitors | actives 2.3% (n = 330,000); also: potency is read from the fitted curve at half-maximal effect; nearly all actives have a fitted effect of over 55% in size
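In this reporter screen, reduction of luminescence relative to DMSO vehicle indicated activity. Compounds and 5-fluorouridine were added together to 2,000 cells per well, incubated for 16 hr at 37 °C, then developed with ONE-Glo.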
HT1080-NT tox: qHTS for induction of synthetic lethality in tumor cells producing 2HG: qHTS for the HT-1080-NT fibrosarcoma cell line; HT-1080-NT fibrosarcoma viability, CellTiter-Glo ATP luminescence, 48 h; actives 1.6% (n = 360,000); AID 686970, 2013; Potency, µM (series often up to 46.1 µM), for the others: top-dose activity, negative = less viability, usual class: cytotoxic;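 also: NT is the 2HG producing partner of a matched IDH1 knockdown line; potency is read from the fitted curve at half-maximal effect; 0% = DMSO-treated cells and -100% = media-only wells without cells; nearly all actives have a fitted effect of over 55% in size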
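Toxicity toward the 2HG-producing NT line was scored as %Activity, normalised to DMSO and no-cell wells, from CellTiter-Glo luminescence after 48 hours' treatment.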
HT1080 IDH1KD tx: qHTS for induction of synthetic lethality in tumor cells producing 2HG: qHTS for the HT-1080-IDH1KD cell line | HT-1080 IDH1 knockdown viability, ATP luminescence, 48 h | actives 2% (n = 360,000) | Potency, µM (doses to about 46.1 µM), without a hit: top-dose activity, negative = toxicity, most hits filed as cytotoxic | AID 686971, 2013;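 also: potency is read from the fitted curve at half-maximal effect; 0% = DMSO wells and -100% = cell-free medium wells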
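IDH1KD HT-1080 cells, 750/well, RPMI + 5% FBS; compound pinned after 2 h settling; 48 h, 37 °C; CellTiter-Glo luminescence; % activity normalised to DMSO and no-cell wells; curves fitted, classed by r2 and efficacy.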
TDP1 cell noCPT: qHTS for Inhibitors of human tyrosyl-DNA phosphodiesterase 1 (TDP1): qHTS in cells in absence of CPT; DT40 Tdp1-/- hTDP1 cells, no CPT, ATP luminescence, 48 h; actives 15% (n = 420,000); Potency, µM (doses to about 46.2 µM), for inactives: top-dose activity change, negative = growth inhibition, actives largely listed as inhibitors; also: potency is read from the fitted curve at half-maximal effect; nearly all actives have a fitted effect of over 55% in size
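Chicken DT40 Tdp1-/- cells complemented with human TDP1, screened without camptothecin (DMSO vehicle only), 400 cells/well. Compounds pin-transferred, cells incubated at 37 °C for at least 48 hr. Growth read as ATP-dependent luminescence (CellTiter-Glo, 30 min at RT).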
IL-1B inflam inh: qHTS for Inhibitors of Inflammasome Signaling: IL-1-beta AlphaLISA Primary Screen; THP-1 LPS/ATP IL-1B secretion, AlphaLISA, 16 h; hits give low values; activity change, % at 57.5 µM; actives 4.7% (n = 360,000); in the data active = activity change below about -50%; inconclusive = mostly about -30% to -49%
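Secreted IL-1B measured by AlphaLISA bead assay after 16 h compound exposure of THP-1 cells; compounds (final up to 57.5 uM) added 1 h before LPS (250 ng/mL) and ATP (1.25 mM) stimulation; lower signal means less secretion.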
An asterisk follows results filed as active; i = inactive; ? = inconclusive; / = no result given; [ ] = another dose, or the depositor's remark. Unless noted, calls follow the shape of the dose curve; as a rule, active = well fitted curve in the direction sought with a large enough effect; inconclusive = small, poorly fitted or top-dose-only effect, or another doubt; inactive = no such curve, though single readings can be large; an effect the other way counts as inactive or inconclusive. Unless noted, % is scaled to controls: 0 for no effect and ±100 for the full control effect.

SMILES | DT40 TDP1 CPT | ELG1 DNA repair | HT1080-NT tox | HT1080 IDH1KD tx | TDP1 cell noCPT | IL-1B inflam inh
OCCCNc1ncnc2c1ncn2[C@H]1CN(C2CCCC2)C[C@@H](CO)O1 | -12.7% | / | 23.2% | -8.7% | -6.7% | 32.9
COc1ccccc1OCC(=O)N(Cc1nc(-c2ccccc2)no1)C1CCCCC1 | 23.1µM* | ? | -25.0% | -23.6% | 20.6µM* | -10.0
Cc1ccc(NNC(=O)c2c(C)noc2C)cc1Cl | -1.0% | 3.3% | -13.5% | ? | -22.4% | 12.4
COc1ccc2c(c1)C(=O)CCC2c1ccccc1 (stereo not drawn) | 2.1% | -6.9% | -0.8% | -6.1% | ? | 28.7
CCCCOc1ccc(C(=O)NCC(=O)NCCOc2ccccc2)cc1 | 1.2% | ? | 2.1% | -2.7% | -25.0% | 1.6
O=C(Nc1ccc(Cl)cc1)N1CCC(CN2CCCCCC2)CC1 | ? | / | / | / | 23.1µM* | /
O=C(COc1ccc(-c2ccccc2)cc1)N/N=C/c1ccccc1Br | -3.8% | 5.7% | -0.7% | 0.6% | ? | -9.2
COc1ccc(C2CC=C(C(C)=O)CN2S(=O)(=O)c2ccc(C)cc2)cc1 (stereo not drawn) | ? | / | -3.0% | 4.5% | 23.1µM* | 12.4
CCCOc1cccc(C(=O)Nc2cc(-c3ccccc3)no2)c1 | 11.6µM* | / | / | / | ? | /
CCOc1ccc(-n2c(C)c(C(=O)O)c3cc(OC)ccc32)cc1 | -13.8% | ? | -9.8% | -3.4% | -4.8% | -18.6
Cc1ccc2c(c1)C1CN(C)CCC1N2Sc1ccccc1[N+](=O)[O-] (stereo not drawn) | ? | -8.6% | 16.4µM* | ? | 16.4µM* | -88.8*
CC[C@H](/C=C/[C@@H](C)[C@H]1CC[C@H]2C3CC=C4C[C@@H](O)CC[C@]4(C)C3CC[C@]12C)C(C)C (stereo partly drawn) | 1.7% | / | / | / | -11.0% | /
O=C1CN(C(=O)CSc2nc3ccccc3c(=O)n2Cc2ccc(F)cc2)c2ccccc2N1 | -27.9% | ? | -24.7% | -24.6% | ? | -71.0*
CCC(=O)C1=C(O)C(c2cccc(Oc3ccccc3)c2)CCC1=O (stereo not drawn) | 20.6µM* | ? | -0.5% | -5.4% | 9.2µM* | 0.0
Cc1c(CCOC(=O)C2C3CC4CC(C3)CC2C4)sc[n+]1CC(=O)c1ccc(Br)cc1 (stereo not drawn) | ? | 6.2% | ? | ? | 18.4µM* | -85.0*
C/C(=N\N=C(/C)c1cccc(N)c1)c1cccc(N)c1 | -9.5% | / | 12.6% | 9.9% | -15.4% | -6.6
O=C(Cn1cc(S(=O)(=O)c2ccccc2)c(=O)c2cc(Cl)ccc21)Nc1ccc2c(c1)OCO2 | 3.8% | / | / | / | ? | /
CCCCCOC(=O)CSc1nc2sc3c(c2c(=O)n1Cc1ccccc1)CC(C)(C)OC3 | -1.5% | / | / | / | ? | /
COc1ccc(C(=O)NCCc2csc(-c3ccc(Cl)cc3)n2)c(OC)c1 | ? | / | / | / | 23.1µM* | /
Cc1ccccc1Cn1c(=O)n(CCC(=O)NCc2ccco2)c(=O)c2sccc21 | -4.5% | / | / | / | -9.2% | /
O=C(C[C@H]1C/C=C\C[C@@H](Cc2ccc(F)cc2)C(=O)OC[C@H]2CCCN2C1=O)N[C@@H](CO)Cc1ccccc1 | ? | 10.6% | 0.3% | -3.0% | ? | -16.1
COc1cc2ccccc2cc1C(=O)OCC(=O)N1CCOCC1 | -6.9% | -5.8% | 8.6% | 12.9% | -21.7% | -14.4
COc1cccc2c1OC1(C)CC2NC(=O)N1c1cccc(C(=O)N2CCN(c3ccccn3)CC2)c1 (stereo not drawn) | -2.5% | / | 4.6% | -1.1% | ? | -15.1

Compound activity (PubChem BioAssay)
